{"source": "PubChem BioAssay (NCATS)", "key": {"[1]": {"assay": "Primary qHTS for small molecule stabilizers of the endoplasmic reticulum resident proteome: Secreted ER Calcium Modulated Protein (SERCaMP) assay (AID 1508630)", "how_it_was_run": "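GLuc-SERCaMP-expressing SH-SY5Y cells, pretreated 16 h with compound, are challenged with thapsigargin to empty ER calcium stores; after 4 h, coelenterazine is added directly to the medium and luminescence is imaged.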"}, "[2]": {"assay": "A High-Content qHTS Against Drug Library for the Identification of Small Molecules that Inhibit DYT1 Early Onset Primary Dystonia-Associated Cell Pathology (AID 1645839; calls by dose curve; further: series mostly up to about 46 µM)", "how_it_was_run": "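In this high-content image screen, delE TorsinA mislocalization in inducible Flp-In 293 cells is scored as %pathology, with cell count serving as the counterscreen. Compound exposure lasts 48 h under tetracycline induction in reduced-serum medium.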"}, "Papain (Carica papaya)": {"target": "Papain (Carica papaya) (UniProt P00784)", "sequence (P00784 whole entry, looked up)": "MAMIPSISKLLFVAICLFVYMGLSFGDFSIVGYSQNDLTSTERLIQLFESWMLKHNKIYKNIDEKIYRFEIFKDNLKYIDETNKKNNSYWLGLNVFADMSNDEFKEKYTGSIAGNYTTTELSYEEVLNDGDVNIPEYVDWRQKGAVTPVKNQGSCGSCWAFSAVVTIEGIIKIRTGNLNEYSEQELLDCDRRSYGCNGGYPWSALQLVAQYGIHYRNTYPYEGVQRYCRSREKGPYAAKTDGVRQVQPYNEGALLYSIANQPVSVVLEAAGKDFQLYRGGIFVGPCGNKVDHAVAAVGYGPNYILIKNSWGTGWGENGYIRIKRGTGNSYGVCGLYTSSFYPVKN", "assay": "Primary qHTS assay for inhibitors of the protease papain (AID 1645873);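 further: papain turnover of Z-FR-AMC read as the AMC fluorescence gain over 10 min; series mostly up to about 50 µM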"}, "[3]": {"target": "Cytochrome P450 2D6 (Homo sapiens) (UniProt P10635)", "sequence (P10635 whole entry, looked up)": "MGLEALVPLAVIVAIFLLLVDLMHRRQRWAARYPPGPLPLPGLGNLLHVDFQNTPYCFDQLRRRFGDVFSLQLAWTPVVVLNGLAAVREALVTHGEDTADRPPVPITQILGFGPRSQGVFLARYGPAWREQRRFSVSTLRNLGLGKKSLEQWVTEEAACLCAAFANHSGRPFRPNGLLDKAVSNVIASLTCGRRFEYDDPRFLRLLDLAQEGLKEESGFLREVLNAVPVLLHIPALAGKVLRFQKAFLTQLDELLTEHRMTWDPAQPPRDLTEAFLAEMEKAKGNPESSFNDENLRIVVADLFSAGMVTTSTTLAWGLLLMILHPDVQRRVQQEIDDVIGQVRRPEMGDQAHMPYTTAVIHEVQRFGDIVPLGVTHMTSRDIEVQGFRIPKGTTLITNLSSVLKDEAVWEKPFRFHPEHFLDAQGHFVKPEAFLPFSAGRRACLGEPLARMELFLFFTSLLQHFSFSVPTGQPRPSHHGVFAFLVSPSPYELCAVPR", "assay": "Cytochrome P450 family 2 subfamily D member 6 (CYP2D6) small molecule antagonists: luciferase biochemical (cell-free) qHTS assay (AID 1645840; active means well fitted curve in the direction sought with a large enough effect in the repeat runs; an effect the other way counts as inactive or inconclusive; further: nearly all actives have a fitted effect of over 55% in size; further: potency means the concentration at half of the fitted maximal effect)", "how_it_was_run": "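P450-Glo luminescent screen: recombinant CYP2D6 enzyme–proluciferin substrate mix preincubated with compound 10 min at room temperature, then NADPH regeneration added for 1 h at room temperature. Detection reagent added for 20 min; luciferin light read as relative luminescence units.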"}, "[4]": {"target": "Cytochrome P450 3A4 (Homo sapiens) (UniProt P08684)", "sequence (P08684 whole entry, looked up)": "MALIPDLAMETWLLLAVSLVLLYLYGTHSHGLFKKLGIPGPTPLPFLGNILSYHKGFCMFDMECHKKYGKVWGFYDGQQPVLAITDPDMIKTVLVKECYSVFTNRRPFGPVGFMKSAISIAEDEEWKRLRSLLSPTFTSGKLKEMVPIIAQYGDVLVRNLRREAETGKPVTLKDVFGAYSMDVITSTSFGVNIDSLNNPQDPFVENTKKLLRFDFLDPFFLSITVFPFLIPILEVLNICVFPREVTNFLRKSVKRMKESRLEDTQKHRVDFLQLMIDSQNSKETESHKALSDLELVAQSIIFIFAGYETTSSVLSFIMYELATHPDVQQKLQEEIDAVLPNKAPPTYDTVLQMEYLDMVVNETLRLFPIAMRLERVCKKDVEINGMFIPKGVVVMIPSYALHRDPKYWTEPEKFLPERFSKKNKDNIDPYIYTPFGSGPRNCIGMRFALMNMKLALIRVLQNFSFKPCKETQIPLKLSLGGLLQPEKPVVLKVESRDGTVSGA", "assay": "Cytochrome P450 family 3 subfamily A member 4 (CYP3A4) small molecule antagonists: luciferase qHTS assay (AID 1645841; active means well fitted curve in the direction sought with a large enough effect in the repeat runs; an effect the other way counts as inactive or inconclusive; further: nearly all actives have a fitted effect of over 45% in size)", "how_it_was_run": "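Luminescent CYP3A4 activity readout: compounds plus enzyme-substrate mix 10 min at room temperature, reaction started with NADPH regenerating system for 1 h, stopped with detection reagent, read after 20 min. Ketoconazole served as control.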"}, "[5]": {"target": "N-terminal Xaa-Pro-Lys N-methyltransferase 1 (Homo sapiens) (UniProt Q9BV86)", "sequence (Q9BV86 whole entry, looked up)": "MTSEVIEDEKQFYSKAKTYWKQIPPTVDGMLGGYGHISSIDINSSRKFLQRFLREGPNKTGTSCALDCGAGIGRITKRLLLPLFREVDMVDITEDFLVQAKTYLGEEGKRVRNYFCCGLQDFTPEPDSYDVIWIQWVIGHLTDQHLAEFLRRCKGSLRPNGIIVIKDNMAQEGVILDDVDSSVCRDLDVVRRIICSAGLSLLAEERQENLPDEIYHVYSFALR", "assay": "Confirmatory qHTS for Inhibitors of N-terminal methyltransferase 1 (NTMT1): MTaseGlo Assay (AID 1645874); further: potency means the concentration at half of the fitted maximal effect; nearly all actives have a fitted effect of over 65% in size", "details": "NTMT1 enzyme, MTase-Glo SAH luminescence", "how_it_was_run": "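qHTS format: NTMT1 125 nM, SAM 100 uM, peptide SPKRIA 1 uM final; 15 min compound preincubation, 30 min reaction at room temperature. MTase-Glo luminescence.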"}, "[6]": {"target": "Cytochrome P450 2C9 (Homo sapiens) (UniProt P11712)", "sequence (P11712 whole entry, looked up)": "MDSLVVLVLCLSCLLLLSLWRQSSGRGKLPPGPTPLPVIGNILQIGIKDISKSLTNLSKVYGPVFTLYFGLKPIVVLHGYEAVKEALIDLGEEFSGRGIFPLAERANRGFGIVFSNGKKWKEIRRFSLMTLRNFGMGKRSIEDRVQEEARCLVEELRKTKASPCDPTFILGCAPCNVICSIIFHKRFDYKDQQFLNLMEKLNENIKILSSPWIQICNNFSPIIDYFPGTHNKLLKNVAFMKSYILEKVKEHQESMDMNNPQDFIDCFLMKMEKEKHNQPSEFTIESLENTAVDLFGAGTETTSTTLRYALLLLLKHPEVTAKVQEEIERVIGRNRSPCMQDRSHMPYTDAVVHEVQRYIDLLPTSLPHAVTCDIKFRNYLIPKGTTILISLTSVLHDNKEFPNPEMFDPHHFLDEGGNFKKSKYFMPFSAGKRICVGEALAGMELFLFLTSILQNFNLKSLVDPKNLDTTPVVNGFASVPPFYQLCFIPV", "assay": "Cytochrome P450 family 2 subfamily C member 9 (CYP2C9) small molecule antagonists: luciferase biochemical (cell-free) qHTS assay (AID 1645842; active means well fitted curve in the direction sought with a large enough effect in the repeat runs; an effect the other way counts as inactive or inconclusive; further: nearly all actives have a fitted effect of over 55% in size; further: potency means the concentration at half of the fitted maximal effect)", "how_it_was_run": "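Luminescence, after 20 min with luciferin detection reagent, reflected CYP2C9 turnover during a 1 h NADPH-driven reaction at 37C. Enzyme-substrate mix contained 0.4% bovine serum albumin and was preincubated with compound 10 min at room temperature.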"}, "[7]": {"assay": "Primary qHTS for inhibitors of nuclear receptor binding SET domain protein 2 (NSD2) in an isogenic RCH-ACV NSD2 p.E1099K mutant (9B) (AID 1645876); further: nearly all actives have a fitted effect of over 70% in size; further: potency means the concentration at half of the fitted maximal effect"}}, "note": "Inconclusive results are not listed. Entries that show only a call come without a potency. Active and inactive are the calls of the source. Unless noted, the call rests on the fitted dose curve; in most records, active means well fitted curve in the direction sought with a large enough effect; inconclusive means small, poorly fitted or top-dose-only effect, or another doubt; inactive means no such curve, though single readings can be large; an effect the other way counts as inactive or inconclusive."}
{"smiles": "C[C@]12CC[C@@H]3c4ccc(O)cc4CC[C@H]3[C@@H]1CCC2=O", "values": [{"measurement": "Potency", "setting": "[1]", "result": "inactive"}, {"measurement": "Potency", "setting": "[2]", "result": "inactive"}, {"measurement": "Potency", "setting": "Papain (Carica papaya)", "result": "inactive"}]}
{"smiles": "Cc1c(Cl)cccc1Nc1ccccc1C(=O)O", "values": [{"measurement": "Potency", "setting": "[1]", "result": "inactive"}, {"measurement": "Potency", "setting": "[3]", "result": "inactive"}]}
{"smiles": "CC(C)(C)c1onc(OCP(=O)(O)O)c1CC(N)C(=O)O", "note": "(stereo not drawn)", "values": [{"measurement": "Potency", "setting": "[1]", "result": "inactive"}, {"measurement": "Potency", "setting": "Papain (Carica papaya)", "result": "inactive"}]}
{"smiles": "Cc1cc2c(cc1S(N)(=O)=O)S(=O)(=O)CCC2", "values": [{"measurement": "outcome", "setting": "[4]", "result": "inactive"}]}
{"smiles": "[Cl][In]([Cl])[Cl]", "values": [{"measurement": "outcome", "setting": "[4]", "result": "inactive"}, {"measurement": "Potency", "setting": "[5]", "result": "4.91 µM (active)"}]}
{"smiles": "N[C@H](C(=O)O)c1ccc(O)cc1", "values": [{"measurement": "Potency", "setting": "[2]", "result": "inactive"}, {"measurement": "Potency", "setting": "[6]", "result": "inactive"}, {"measurement": "Potency", "setting": "[7]", "result": "inactive"}]}
{"smiles": "CSc1ccc2c(c1)N(CCC1CCCCN1C)c1ccccc1S2", "note": "(stereo not drawn)", "values": [{"measurement": "Potency", "setting": "[6]", "result": "inactive"}, {"measurement": "Potency", "setting": "Papain (Carica papaya)", "result": "inactive"}, {"measurement": "Potency", "setting": "[7]", "result": "5.96 µM (active)"}]}
{"smiles": "O=C1c2c(O)cccc2Cc2cccc(O)c21", "values": [{"measurement": "Potency", "setting": "[2]", "result": "inactive"}, {"measurement": "Potency", "setting": "[6]", "result": "inactive"}, {"measurement": "Potency", "setting": "[7]", "result": "inactive"}]}
{"smiles": "CO/N=C(\\C(=O)N[C@@H]1C(=O)N2C(C(=O)O)=C(CSc3nc(=O)c(O)nn3C)CS[C@H]12)c1csc(N)n1", "values": [{"measurement": "Potency", "setting": "[2]", "result": "inactive"}, {"measurement": "Potency", "setting": "[7]", "result": "inactive"}]}
{"smiles": "C[C@@H](O)[C@H](N)C(=O)O", "values": [{"measurement": "Potency", "setting": "[2]", "result": "inactive"}, {"measurement": "Potency", "setting": "[6]", "result": "inactive"}, {"measurement": "Potency", "setting": "[7]", "result": "inactive"}]}
{"smiles": "CC(C)(C)C(=O)NCCCC(=O)O", "values": [{"measurement": "Potency", "setting": "[2]", "result": "inactive"}, {"measurement": "Potency", "setting": "[6]", "result": "inactive"}, {"measurement": "Potency", "setting": "[7]", "result": "inactive"}]}
{"smiles": "CC1CC(OC(=O)C(O)c2ccccc2)CC(C)(C)N1C", "note": "(stereo not drawn)", "values": [{"measurement": "Potency", "setting": "[2]", "result": "inactive"}, {"measurement": "Potency", "setting": "[6]", "result": "inactive"}, {"measurement": "Potency", "setting": "[7]", "result": "inactive"}]}
{"smiles": "NC1[C@H]2CN(c3nc4c(cc3F)c(=O)c(C(=O)O)cn4-c3ccc(F)cc3F)C[C@@H]12", "note": "(stereo partly drawn)", "values": [{"measurement": "Potency", "setting": "[3]", "result": "inactive"}, {"measurement": "Potency", "setting": "[6]", "result": "inactive"}, {"measurement": "Potency", "setting": "[7]", "result": "2.99 µM (active)"}]}
{"smiles": "CNCC(O)c1ccc(O)c(O)c1", "note": "(stereo not drawn)", "values": [{"measurement": "Potency", "setting": "[2]", "result": "inactive"}, {"measurement": "Potency", "setting": "[6]", "result": "inactive"}, {"measurement": "Potency", "setting": "Papain (Carica papaya)", "result": "inactive"}, {"measurement": "Potency", "setting": "[7]", "result": "inactive"}]}
{"smiles": "Cc1cc(C(C#N)c2ccc(Cl)cc2)c(Cl)cc1NC(=O)c1cc(I)cc(I)c1O", "note": "(stereo not drawn)", "values": [{"measurement": "Potency", "setting": "[3]", "result": "11 µM (active)"}, {"measurement": "Potency", "setting": "[6]", "result": "21.9 µM (active)"}]}
{"smiles": "CC1(C)S[C@@H]2[C@H](NC(=O)Cc3ccccc3)C(=O)N2[C@H]1C(=O)O", "note": "(tested in a mixture with another compound)", "values": [{"measurement": "Potency", "setting": "[2]", "result": "inactive"}, {"measurement": "Potency", "setting": "[7]", "result": "inactive"}]}
{"smiles": "CC(C)(C(=O)O)c1ccc(C(O)CCCN2CCC(C(O)(c3ccccc3)c3ccccc3)CC2)cc1", "note": "(stereo not drawn)", "values": [{"measurement": "Potency", "setting": "[2]", "result": "inactive"}, {"measurement": "Potency", "setting": "Papain (Carica papaya)", "result": "inactive"}]}
{"smiles": "CC(O)CN(CCN(CC(C)O)CC(C)O)CC(C)O", "note": "(stereo not drawn)", "values": [{"measurement": "Potency", "setting": "[2]", "result": "inactive"}, {"measurement": "Potency", "setting": "[6]", "result": "inactive"}, {"measurement": "Potency", "setting": "[7]", "result": "inactive"}]}
{"smiles": "NCCNCCNCCN", "values": [{"measurement": "Potency", "setting": "[2]", "result": "inactive"}, {"measurement": "Potency", "setting": "[6]", "result": "inactive"}, {"measurement": "Potency", "setting": "[7]", "result": "inactive"}]}
{"smiles": "CN(C)CCCN1c2ccccc2CCc2ccccc21", "values": [{"measurement": "Potency", "setting": "[6]", "result": "inactive"}]}
{"smiles": "CC(CN1c2ccccc2Sc2ccccc21)N(C)C", "note": "(stereo not drawn)", "values": [{"measurement": "Potency", "setting": "[6]", "result": "inactive"}, {"measurement": "Potency", "setting": "Papain (Carica papaya)", "result": "inactive"}, {"measurement": "Potency", "setting": "[7]", "result": "16.8 µM (active)"}]}
